Assay outcomes: PubChem, several laboratories
An excerpt weighted towards active compounds, which were near 0.51% of everything screened.
Tat export inh = E. coli Tat export inhibitors, primary screen, MC4100, TorA-mCherry reporter, fluorescence, single point. inhibition, % at 10 µM. 340,000 compounds, 0.036% hits;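 active means mean replicate inhibition at least 50% and at least half of replicates individually reaching 50%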;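 further: exported cargo escapes ClpAP degradation while cytoplasmic cargo is degraded and loses fluorescence; 0% = median of neutral control wells and 100% = median of NaSCN control wells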
phage Ecoli inh = growth loss of phage-infected E. coli, primary screen, RecBCD inhibitor project, absorbance, with phage, HTS; 360,000 compounds, 0.26% hits; AID 651602, 2012; inhibition, % at 11.9 µM; in the data active means inhibition above about 11%
AddAB inh = growth inhibition of E. coli expressing H. pylori AddAB, primary screen, AddAB inhibitor project, absorbance | inhibition, % at 11.9 µM | 330,000 compounds, 0.29% hits | AID 435030, 2010; in the data active means inhibition above about 12%;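 further: 0% = vehicle wells of infected cells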
E coli growth-1 = E. coli V3065 growth inhibition, primary screen, counter-screen for AddAB inhibitor project, absorbance, OD600 | 18 h | inhibition, % at 11.9 µM | 330,000 compounds, 0.27% hits | AID 449728, 2010;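 active means inhibition above the campaign's mean inhibition across all tested compounds plus 3 SD, cut at about 9.9% in these data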;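 further: uninfected addAB+ strain grown without phage in ampicillin broth; 0% = DMSO wells and 100% = ciprofloxacin 0.95 µg/ml wells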
E coli growth-2 = E. coli growth inhibition, primary screen, OD600; OD600 absorbance (concentration not given with the values); AID 1053175, 2014; 330,000 compounds, 0.21% hits; Escherichia coli growth, 23 h; hits give low values;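 active means OD600 absorbance below the run mean of sample wells minus 3.6 SD, in any replicate, cut at about 0.56 in these data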
AddAB conf = growth loss of phage-infected E. coli expressing H. pylori AddAB, confirmation, AddAB inhibitor project, absorbance, E. coli V3065, T4 phage, triplicate; shares compounds with AddAB inh; OD; T4 phage with gene 2 nonsense mutations; inhibition, % at 11.9 µM; 880 compounds, 64% hits;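 active means mean inhibition above a set limit taken from the earlier primary screen, cut at about 13% in these data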;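 further: higher means less bacterial growth since AddAB block lets phage replicate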
RecBCD counter = growth loss of RecBCD+ E. coli with mutant T4 phage, counter-screen for AddAB inhibitor project, absorbance, V66 E. coli; AID 488955, 2010; 880 compounds, 73% hits; OD growth; shares compounds with AddAB inh; inhibition, % at 11.9 µM;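 active means mean inhibition above the mean of solvent-only control wells plus 3 SD, cut at about 4% in these data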;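 further: optical density read after an 18 h incubation at 37 °C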
Bact viability = bacterial viability inhibition counter-screen, confirmation, counter-screen for AddAB inhibitor project, absorbance. absorbance (AddAB counterscreen). inhibition, % at 11.9 µM. 880 compounds, 35% hits. AID 488956, 2010. shares compounds with AddAB inh; in the data active means inhibition above about 25%
The depositor's hits bear a star.

NS(=O)(=O)c1ccc(N=Nc2c(O)ccc3ccccc23)cc1 was read as Tat export inh -1, phage Ecoli inh 2, AddAB inh 2, E coli growth-1 1 and E coli growth-2 0.69.
CCC(C(=O)NC1C(=O)N2C(C(=O)O)=C(CSc3nnc(C)s3)CSC12)c1ccccc1 (stereo not given) was read as Tat export inh -3, phage Ecoli inh 4, AddAB inh 0, E coli growth-1 0 and E coli growth-2 0.63.
Screening COc1ccc(NC(=O)Cn2cc(C(C)=O)c3ccccc32)cc1 returned Tat export inh -1, phage Ecoli inh 10, AddAB inh 16*, E coli growth-1 14*, E coli growth-2 0.68, AddAB conf 9, RecBCD counter 12* and Bact viability 11.
Screening CC1CN(C(C)CO)C(=O)c2cc(NC(=O)Nc3ccc4c(c3)OCO4)ccc2OC1CN(C)S(=O)(=O)c1cn(C)cn1 (stereo not given) returned E coli growth-2 0.65.
For COc1cccc(/C=N/NC(=O)c2[nH]c(C)c(C(=O)N/N=C/c3cccc(OC)c3O)c2C)c1O the results were Tat export inh 11, phage Ecoli inh 22*, AddAB inh 28*, E coli growth-1 28*, AddAB conf 18*, RecBCD counter 21* and Bact viability 13.
For CCCCNC(=O)O[C@@H]1C[C@H]2CCCC(=O)N3CC[C@@H](C1)[C@@H]23 the results were Tat export inh -8, phage Ecoli inh 2, AddAB inh 1 and E coli growth-1 -2.
Cc1ccc(/C=C/C(=O)Nc2ccc(S(N)(=O)=O)cc2)o1 was read as Tat export inh 2, phage Ecoli inh -1, AddAB inh 2, E coli growth-1 4 and E coli growth-2 0.69.
For COc1ccc(NC(=O)N(C)CC2Oc3ccc(NC(=O)c4ccncc4)cc3C(=O)N(C(C)CO)CC2C)cc1 (stereo not given) the results were E coli growth-2 0.68.
Screening N#CC(=Cc1ccc(Cl)cc1)c1nc2ccccc2o1 returned E coli growth-2 0.67.
Screening CC1CCCN(Cc2nc3c(c(=O)n(C)c(=O)n3C)n2Cc2c(F)cccc2Cl)C1 (stereo not given) returned Tat export inh -11, phage Ecoli inh -1, AddAB inh 99*, E coli growth-1 16*, E coli growth-2 0.78, AddAB conf -1, RecBCD counter 1 and Bact viability -2.
COCC=CC1=CC2=CC(=O)C(C)(OC(=O)c3cnc4ccccc4n3)C(=O)C2=CN1c1ccc(OC)cc1 (stereo not given) was read as E coli growth-2 0.71.
Screening Cc1ccc(S(=O)(=O)Nc2ccc(S(=O)(=O)Nc3nccs3)cc2)c([N+](=O)[O-])c1 returned Tat export inh -4, phage Ecoli inh 10, AddAB inh 16*, E coli growth-1 9, E coli growth-2 0.67, AddAB conf 6, RecBCD counter 4.1* and Bact viability 8.
`Cc1ccc(S(=O)(=O)CCC(=O)Nc2ccc(S(=O)(=O)N(C)C)cc2)cc1` gave AddAB inh 97*, E coli growth-1 96*, E coli growth-2 0.64, AddAB conf -5, RecBCD counter 0 and Bact viability -2.
Screening Cc1c(Br)c([N+](=O)[O-])nn1C(C)C(=O)NCc1ccco1 (stereo not given) returned Tat export inh 8, phage Ecoli inh 2, AddAB inh 17*, E coli growth-1 6, E coli growth-2 0.64, AddAB conf 17*, RecBCD counter 3 and Bact viability 12.
O=C(O)Cn1cc(C=C2SC(=O)N(CC(=O)N3CCCCCC3)C2=O)c2ccccc21 was read as E coli growth-2 0.67.
For Cc1ccccc1NC(=O)c1ccc([N+](=O)[O-])o1 the results were Tat export inh -9, phage Ecoli inh 10, AddAB inh 24*, E coli growth-1 11*, E coli growth-2 0.65, AddAB conf 31*, RecBCD counter 6.7* and Bact viability 12.
CCCS(=O)(=O)c1c(S(=O)(=O)CCC)c2c(C)cccn2c1C(=O)N/N=C/c1cc(O)cc(O)c1 was read as Tat export inh -6, phage Ecoli inh 10, AddAB inh 14*, E coli growth-1 8, AddAB conf 4, RecBCD counter 6.0* and Bact viability 0.
`CCOc1ccc(NC(=S)N2CCn3c(nc4ccccc43)C2)cc1` gave AddAB inh 21*, E coli growth-1 13*, AddAB conf 28*, RecBCD counter 19* and Bact viability 24.
COc1ccccc1/C=C/C(=O)NCC(=O)NN=Cc1ccccc1 was read as E coli growth-2 0.68.
`CCOC(=O)C1C2COc3ccc(Br)cc3C2N2C(=O)CN(CC3CCCO3)C(=O)[C@@]12C` (stereo not given in full) gave E coli growth-2 0.67.
CCn1c(SCC(=O)NN=CC=Cc2ccco2)nc2ccccc21 was read as E coli growth-2 0.69.
CC(CCc1oc2ccc(Cl)cc2c1-c1ccc(C)o1)=NO was read as E coli growth-2 0.7.
Screening COC(=O)C1=C(C(=O)OC)C2N(Cc3ccccc3)c3ccccc3[C@@]23CC(C(=O)OC)N(C(=O)CC(C)C)C3=N1 (stereo not given in full) returned E coli growth-2 0.67.
Screening O=C(Nc1ncccn1)c1ccc([N+](=O)[O-])o1 returned Tat export inh 7, phage Ecoli inh 14*, AddAB inh 60*, E coli growth-1 9, E coli growth-2 0.49*, AddAB conf 96*, RecBCD counter 5.6* and Bact viability 18.
For O=C(Nc1ccc(N2CCOCC2)cc1)c1ccc([N+](=O)[O-])o1 the results were Tat export inh -3, phage Ecoli inh 8, AddAB inh 16*, E coli growth-1 13*, E coli growth-2 0.61, AddAB conf 69*, RecBCD counter 8.5* and Bact viability 20.
For COc1cccc(C=NNC(=O)c2ccc(-c3ccccc3)cc2)c1O the results were E coli growth-2 0.72.
For Cc1ccc(-c2c(NC(=O)c3ccco3)oc3ccccc3c2=O)cc1 the results were Tat export inh -3, phage Ecoli inh -1, AddAB inh 93*, E coli growth-1 39*, E coli growth-2 0.63, AddAB conf -1, RecBCD counter 0 and Bact viability -2.
Screening CCc1nnc(NS(=O)(=O)c2ccc(N=Cc3c(C)[nH]n(-c4ccc(Cl)cc4)c3=O)cc2)s1 returned Tat export inh -8, phage Ecoli inh 10, AddAB inh 14*, E coli growth-1 9, AddAB conf 9, RecBCD counter 7.0* and Bact viability 11.
